The results in this text go back to PubChem BioAssay AID1851 (National Center for Advancing Translational Sciences (NCATS), 2009).

What is called AC50 is the midpoint of the concentration-response curve, whichever way the signal moves.

The whole screen tested about 16,000 compounds, of which about 4,000 (25%) were called active. About 26% were inconclusive and are not listed. Calls come from the whole dose curve; as a rule, active = well fitted curve in the direction sought with a large enough effect; inconclusive = small, poorly fitted or top-dose-only effect, or effect the other way; inactive = no such curve, though single readings can be large or run the other way. Not all results are given here.
% is set by controls: 0 for no effect and ±100 for the full control effect.

Sequence of Cytochrome P450 2C9 (Homo sapiens) (P11712 whole entry, looked up): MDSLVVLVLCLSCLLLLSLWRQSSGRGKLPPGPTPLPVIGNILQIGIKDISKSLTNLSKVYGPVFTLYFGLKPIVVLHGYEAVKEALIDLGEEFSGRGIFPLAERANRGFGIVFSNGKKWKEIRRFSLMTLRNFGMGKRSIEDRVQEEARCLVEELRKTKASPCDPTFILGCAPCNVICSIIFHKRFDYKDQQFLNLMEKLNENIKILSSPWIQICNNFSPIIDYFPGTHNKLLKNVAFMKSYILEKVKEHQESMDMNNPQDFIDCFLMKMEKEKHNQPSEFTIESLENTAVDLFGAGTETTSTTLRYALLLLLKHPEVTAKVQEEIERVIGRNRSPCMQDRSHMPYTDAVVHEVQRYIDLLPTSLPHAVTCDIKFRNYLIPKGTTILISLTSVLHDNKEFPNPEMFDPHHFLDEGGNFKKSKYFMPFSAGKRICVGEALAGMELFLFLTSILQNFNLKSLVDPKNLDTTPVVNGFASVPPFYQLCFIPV

The experiment concerns the target Cytochrome P450 2C9 (Homo sapiens) (UniProt P11712). The experiment in a line: Cytochrome panel assay with activity outcomes. The following applies: recombinant CYP, pro-luciferin dealkylation, luminescence, p450-cyp2c9; series mostly up to 57.1 µM.
Take `COc1ccc(C(=O)Nc2cccc3c2C(=O)NC3=O)cc1S(=O)(=O)N1CCOCC1`: the AC50 entry is “inactive”.

For `O=C(Nc1ccc(Nc2ccc3c(c2)C(=O)c2ccccc2C3=O)c2c1C(=O)c1ccccc1C2=O)c1ccccc1`, the activity, negative = inhibition was -2.6% [at 11.4 µM] (inactive).

`COc1ccc(Cn2nnnc2C(c2ccccc2Cl)N2CCC(C(N)=O)CC2)cc1` (centres undefined): the AC50 was 15.8 µM (active).

Consider `COc1cccc(-c2[nH]nc3c2C(c2ccsc2)C(C#N)=C(N)O3)c1` (centres undefined), for which the AC50 was 2.51 µM (active).

Take `COc1ccc(C2C(=O)N(C3CCCCCC3)CC(=O)N2Cc2ccccc2)cc1OC` (centres undefined): the AC50 was 12.6 µM (active).

On to `CCSC(N)=Nc1ccc(C(F)(F)F)cc1`, for which the AC50 entry was “inactive”.

Regarding `COC(=O)[C@H](CCSC)NC(=O)C/C=C\[C@@H](C)[C@@H](CO)OC`, the activity, negative = inhibition is -1.66% [at 11.4 µM] (inactive).

`CN(C)CCN(Cc1cccs1)c1ccccn1`: the AC50 entry was “inactive”.

`CC(C)N(CC(=O)O)CC(=O)O`: the activity, negative = inhibition is -8.23% [at 11.4 µM] (inactive).

Consider `O=C(Nc1ccc(F)cc1Cl)c1ccc2c(=O)n3c(nc2c1)CCCCC3`, for which the AC50 entry was “inactive”.

In the case of `NCCSc1nc(-c2ccccc2)c(-c2ccccc2)o1`, the activity, negative = inhibition is -11.6% [at 11.4 µM] (inactive).

Take `Cc1ccccc1NC(=O)OCc1cn(-c2ccc(Cl)cc2)nn1`: the AC50 entry was “inactive”.

Turning to `Cc1ccc(NC(=O)Cn2nc([N+](=O)[O-])c(Br)c2C)cc1C`, the AC50 was 14.1 µM (active).

Regarding `Cc1nc2ccc3nc(NC(=O)c4ccc(S(=O)(=O)N5CCOCC5)cc4)sc3c2s1`, the AC50 entry was “inactive”.

As to `CCn1nccc1C(=O)Nc1nc2ccccc2n1CCN1CCCCC1`, the AC50 entry was “inactive”.

Regarding `Cc1cc(SCC(=O)c2ccccc2)nc(SCC(=O)c2ccccc2)n1`, the AC50 is 0.891 µM (active).

Turning to `COC(=O)CSc1nnc(-c2ccccc2OC)n1-c1ccc(C)cc1`, the AC50 result was “inactive”.

As for `COc1ccc(CNc2cc(-c3ccccc3CN(C)C)ncn2)c(OC)c1`, the activity, negative = inhibition is 4.22% [at 2.29 µM] (inactive).

As to `C[C@@]1(C(NC(=O)Cc2ccccc2)c2ccc(-c3ccccc3)cc2)C[C@H]1C1CCCCC1` (some centres undefined), the AC50 result was “inactive”.

For `O=C(/C=C/c1ccc(Br)cc1)NC1CCCCCC1`, the AC50 entry was “inactive”.

Take `CCCCNN`: the activity, negative = inhibition is -5.3% [at 11.4 µM] (inactive).

As for `CC(C)[C@H](CO)Nc1nc(Nc2cc(N)cc(Cl)c2)c2ncn(C(C)C)c2n1`, the AC50 is 20 µM (active).

For the compound `CN(C)c1ccnc(Oc2ccc(Cl)cc2)c1C#N`, the AC50 was 20 µM (active).

Consider `CN(C)/C=C/C(=O)c1ccc(Cl)cc1`, for which the AC50 result was “inactive”.
